Growth data for 38 compounds are collected here from PubChem BioAssay (NCI).

Compounds without any hit were thinned out: in the full panel of roughly 83,000, 20% have a hit.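 Step 1: grow cells in 96-well plates. Step 2: add test compound at a single concentration. Step 3: incubate 48 h. Step 4: record percent growth.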 A number with no mark means an inactive call. Active and inactive are the calls of the source. Rule for the calls: active = growth percent below 10; inactive = the rest.

The test concerns DU-145 prostate. Kind of test: NCI-60 one-dose screen, 48 h (100 = growth as untreated, 0 = no growth, -100 = all killed). Conditions: 10 µM unless noted.
As to `COC(=O)C[C@](O)(CCCC(C)(C)O)C(=O)O[C@H]1C(OC)=C[C@@]23CCCN2CCc2cc4c(cc2[C@@H]13)OCO4`, the growth is -11.7% (active).

In the case of `COc1cc(/C=C2\C(=N)N=C(SCc3nc4ccccc4[nH]3)NC2=O)ccc1O`, the growth is 108%.

As to `N/C(=N\N=C\c1ccc([N+](=O)[O-])cc1)c1c(N)nc(=S)[nH]c1-c1ccc(Cl)cc1Cl`, the growth is 115%.

As to `CC1(c2cc3cc(Cl)ccc3oc2=O)NC(=O)c2c(/C=C/C(=O)OC3CC4CCC3(C)C4(C)C)cccc2N1` (stereo not drawn), the growth is 71.2%.

With `O=C(N=Nc1c(O)[nH]c2ccc(Cl)cc12)c1ccc2nc(-c3ccccc3)[nH]c2c1`, the growth is 10.9%.

For the compound `O=C(O)c1cccc(-c2ccc(/C=N/NC(=O)c3[nH]c4ccc(Br)cc4c3-c3ccccc3)o2)c1`, the growth was 98.7%.

Regarding `CC1(C)CC[C@]2(C(=O)Nc3ccccc3)CC[C@]3(C)C(=CCC4[C@@]5(C)C[C@@H](O)[C@H](O)[C@@](C)(CO)C5CC[C@]43C)C2C1` (stereo partly drawn), the growth was 76.8%.

Regarding `O=c1[nH]c2ccccc2cc1CSc1cccc(Nc2nccc(-c3ccc4ccccc4c3)n2)c1`, the growth was 89.6%.

For `Clc1cccc(N/N=C/c2c[nH]c3ccc(Br)cc23)n1`, the growth is 64.1%.

`CSc1ccc(NC(=O)c2ccc3nnn(/C(C#N)=C/c4ccccn4)c3c2)cc1`: the growth was -97.9% (active).

On to `Cc1c(C(=O)NNC(=O)c2ccc(Cl)cc2)nnn1-c1ccc(Cl)cc1`, for which the growth is 108%.

For `CN(C)c1nc(NCCNS(=O)(=O)c2ccc(C(=O)/C=C/c3ccc(F)cc3)cc2)nc(Nc2ccc(F)cc2)n1`, the growth is -83.9% (active).

`CNC(=O)c1cc(Oc2ccc3nc(NC(=O)Nc4cccc(OC(F)(F)F)c4)sc3c2)ccn1`: the growth is 36.8%.

For `CC(C)(C)OC(=O)/C=C/c1cccc2c1C(=O)NC(C)(c1cc3cc(Cl)ccc3oc1=O)N2` (stereo not drawn), the growth is 61.1%.

As for `Cc1ccc(C2CC(c3ccc(S(=O)(=O)NCCNc4nc(Nc5ccc(F)cc5)nc(N(C)C)n4)cc3)=Nc3c(N)nc(N)nc3N2)cc1` (stereo not drawn), the growth was 76%.

Take `CC1=C(C(=O)OC(C)C)C(c2cccc(O)c2)NC(=S)N1` (stereo not drawn): the growth is 104%.

As to `C[C@H](Nc1nc(NCCc2ccccc2)nc2ccccc12)c1ccccc1`, the growth is -85.6% (active).

In the case of `COc1ccc(-c2c(Nn3cnnn3)no[n+]2[O-])cc1`, the growth was 63.1%.

For `Cn1cc(NC(=O)c2cc(NC(=O)c3ccc(C#Cc4ccccc4)cc3)cn2C)cc1C(=O)NCCCN1CCOCC1`, the growth was 56.4%.

Take `COc1cc(NC(=O)c2cccc(C3CCc4c(cc(OC)c(OC)c4OC)O3)c2)cc(OC)c1OC` (stereo not drawn): the growth is 11.6%.

Turning to `COc1ccc(-c2nnc3ccc(N/N=C/c4ccc(C)cc4)nn23)cc1`, the growth is 39.1%.

Take `Cc1ccc(-n2c(-c3cc4ccccc4nc3Cl)noc2=O)cc1`: the growth is 105%.

For the compound `CC(=O)Oc1ccccc1C(=O)[Se]CC(=O)Nc1cccc(C(F)(F)F)c1`, the growth was 8.88% (active).

`N#Cc1c(-c2ccccc2Cl)cc(-c2ccc3ccccc3c2)[nH]c1=O`: the growth was 49%.

Turning to `CCCCNC(=S)Nc1ccc(OCc2nc3ccccc3[nH]2)cc1`, the growth was 58.9%.

For `COc1ccc(-c2nc3cc(C)ccc3n2CC(=O)N=Nc2c(O)[nH]c3ccccc23)cc1`, the growth is 9.13% (active).

Turning to `COc1ccc(-c2nc3ccc(C(=O)NN4C(=O)c5ccc([N+](=O)[O-])cc5C4=O)cc3[nH]2)cc1`, the growth is 109%.

On to `O=c1oc2ccccc2cc1-c1csc(N=Nc2c(O)[nH]c3ccc(Cl)cc23)n1`, for which the growth was 98%.

As for `CN(C)c1ccnc(CNCCSC2(c3ccccc3)c3ccccc3C=Cc3ccccc32)c1`, the growth was -26.1% (active).

As for `COc1cc2c(c(OC)c1OC)C(=O)CC(c1cccc(NC(=O)c3cc(NC(=O)[C@@H](N)CO)ccc3C)c1)O2` (stereo partly drawn), the growth is 119%.

In the case of `COc1ccc(C(=O)/C=C/c2c(F)cccc2Cl)cc1S(N)(=O)=O`, the growth is -0.489% (active).

`O=C(Nc1cccc(-n2cnc3cc(-c4ccc(O)cc4)ccc32)c1)C1CC1`: the growth is 28.5%.

On to `COc1ccc(C2(SCCNCc3cc(N(C)C)ccn3)c3ccccc3C=Cc3ccccc32)cc1`, for which the growth was 18.1%.

Turning to `N/C(=N\c1nc2ccccc2s1)NC(=O)Nc1ccccc1Br`, the growth is -40.7% (active).

Consider `COc1ccc(C2=NN(c3ccccc3)C(c3ccc(OC)c(OCc4ccccc4)c3)C2)cc1OC` (stereo not drawn), for which the growth was 105%.

For `CC1=C(C(=O)c2ccccc2)C(c2ccc(-n3cncn3)cc2)n2c(nc3ccccc32)N1` (stereo not drawn), the growth was 71.7%.

Turning to `CN(C)CCCNC(=O)c1cc(NC(=O)c2cc(NC(=O)c3ccc(C#Cc4ccccc4)cc3)cn2C)cn1C`, the growth was 18.2%.

For `COc1cccc(/C=C/c2nc3ccccc3c(=O)n2CC(=O)Nc2ccc(Cl)cc2)c1`, the growth was 68.9%.
